Screening results from PubChem.
TDP1 cell noCPT = qHTS for Inhibitors of human tyrosyl-DNA phosphodiesterase 1 (TDP1): qHTS in cells in absence of CPT | DT40 Tdp1-/- hTDP1 cells, no CPT, ATP luminescence, 48 h | Potency, µM (top dose mostly 46.2 µM), usual class: inhibitors | hit rate 15% among 420,000; further: nearly all actives have a fitted effect of over 55% in size
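Cells were dispensed at 400 per well, compounds added by pin tool, plates incubated ≥48 hr at 37 °C, then CellTiter-Glo added for 30 min at room temperature before luminescence reading. Line: DT40 Tdp1-/- complemented with hTDP1; camptothecin omitted.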
TDP1 block = blocks human tyrosyl-DNA phosphodiesterase 1; Potency, µM (doses to about 130 µM), usual class: inhibitors; Q9NUW8; hit rate 0.28% among 350,000; recombinant TDP1, AlphaScreen DNA substrate cleavage; further: nearly all actives have a fitted effect of over 40% in size
Target sequence (Q9NUW8 whole entry, looked up): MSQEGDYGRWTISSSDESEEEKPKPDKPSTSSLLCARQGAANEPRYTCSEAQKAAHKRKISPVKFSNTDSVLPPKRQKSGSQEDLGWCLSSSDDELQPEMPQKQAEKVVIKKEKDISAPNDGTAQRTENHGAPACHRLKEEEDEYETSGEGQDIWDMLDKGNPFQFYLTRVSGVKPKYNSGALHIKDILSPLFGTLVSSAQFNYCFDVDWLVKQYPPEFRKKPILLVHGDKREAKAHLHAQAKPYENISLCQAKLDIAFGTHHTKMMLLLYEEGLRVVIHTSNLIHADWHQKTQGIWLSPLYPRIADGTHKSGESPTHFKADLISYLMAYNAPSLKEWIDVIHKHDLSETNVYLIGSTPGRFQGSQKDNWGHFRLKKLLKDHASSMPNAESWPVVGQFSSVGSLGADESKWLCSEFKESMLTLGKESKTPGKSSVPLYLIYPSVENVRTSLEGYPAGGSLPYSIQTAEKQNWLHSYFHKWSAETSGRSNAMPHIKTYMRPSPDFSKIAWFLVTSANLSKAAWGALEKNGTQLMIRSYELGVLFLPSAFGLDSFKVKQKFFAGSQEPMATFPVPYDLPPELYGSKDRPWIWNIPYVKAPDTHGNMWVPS
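Steps: enzyme plus compound, 15 min RT; add biotin/phosphotyrosine-FITC oligonucleotide (15 nM final), react 5 min; add donor/acceptor beads (10 ug/ml final), 10 min; read AlphaScreen. Tdp1 at 1 nM final.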
Gal4-VP16 FLuc = counter-screen for ROR gamma inhibitors: Gal4-VP16 reporter; Drosophila S2 Gal4-VP16 UAS-luciferase, luminescence, 20 h; Potency, µM (top dose mostly 53.6 µM), usual class: inhibitors; hit rate 3.5% among 310,000;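 further: Gal4-VP16 expression switched on by copper sulfate through the metallothionein promoter; nearly all actives have a fitted effect of over 50% in size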
TDP1 cell CPT = DT40-hTDP1 cell growth loss with CPT. chicken DT40 Tdp1-/-;hTDP1 cells + 20 nM CPT, ATP luminescence, 48 h. Potency, µM (doses to about 46.2 µM), hits mostly inhibitors. hit rate 12% among 420,000. AID 686979; further: nearly all actives have a fitted effect of over 55% in size
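Cell growth measured by CellTiter-Glo luminescence after a minimum 48 h, 37 C compound exposure with 20 nM CPT in Tdp1-knockout DT40 cells stably expressing hTDP1, seeded 400/well; qHTS titration format.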
RORg inh = inhibitors of mouse ROR gamma transcriptional activity. P51450. Potency, µM (doses to about 53.6 µM), most hits filed as inhibitors. hit rate 5.4% among 310,000. AID 2551. Drosophila S2 Gal4-RORgamma UAS-luciferase reporter, 20 h; further: nearly all actives have a fitted effect of over 60% in size
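Using a luciferase readout, inhibitors were identified by reduced reporter activity in Drosophila cells coexpressing a copper-inducible Gal4–ROR gamma fusion and UAS-driven Photinus luciferase, incubated 20 hr after 700 uM copper sulfate.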
Numbers stand for hits; - = inactive; ? = inconclusive; . = no result given; [ ] = another dose, or the depositor's remark. Hits are enriched below; roughly 19% of the tested compounds scored in any of these assays. The call rests on the fitted dose curve; in most records, active means well fitted curve in the direction sought with a large enough effect; inconclusive means small, poorly fitted or top-dose-only effect, or another doubt; inactive means no such curve, though single readings can be large; an effect the other way counts as inactive or inconclusive.

SMILES | TDP1 cell noCPT | TDP1 block | Gal4-VP16 FLuc | TDP1 cell CPT | RORg inh
Cc1ccc(-c2cc(-c3ccc(C)cc3)[n+](-c3ccc(C(=O)[O-])cc3)c(-c3ccc(C)cc3)c2)cc1 | ? | - | . | ? | .
CCOC(=O)Cc1csc(NC(=O)c2c(O)c3ccccc3n(CCC(C)C)c2=O)n1 | 4.6µM | - | - | 4.1µM | -
CC(=O)O[C@@H]1CC[C@]2(C)C3CC[C@@]4(C)C(C[C@@H](O)[C@@H]4O)C3[C@@H](OC(C)=O)C[C@H]2C1 (some centres undefined) | ? | - | . | - | .
C[C@]12CCC3C(CC[C@H]4C[C@H](OC(=O)c5cccnc5)CC[C@]34C)C1CCC2=O (some centres undefined) | 23.1µM | - | . | ? | .
CC1=CP(=O)(Oc2ccc([N+](=O)[O-])cc2)CC1 (centres undefined) | - | . | . | - | .
C=C(C)C1CCC(C)=CC1c1c(O)cc(O)cc1CCCCC (centres undefined) | . | - | - | . | ?
Nc1nc(F)nc2c1ncn2[C@@H]1O[C@H](CO)[C@@H](O)[C@@H]1O | 0.164µM | - | - | 0.206µM | -
CN1C(=O)CN=C(c2ccc[nH]2)c2cc(Cl)ccc21 (tested in a mixture with another compound) | 1.3µM | . | . | 1.6µM | .
O=C(CN1CCCCC1)c1ccccc1Cl | - | - | ? | - | -
CCCCCCn1c(=O)c(C(=O)Nc2cnccn2)c(O)c2ccccc21 | 0.58µM | - | - | 0.82µM | -
O=[N+]([O-])c1oc2ccc3ccccc3c2c1CCO | 0.52µM | . | . | 0.41µM | .
Cc1ccc(C(=O)NC(=S)NNS(=O)(=O)c2ccc(C)cc2)cc1 | - | - | ? | - | 5.6µM
COc1ccccc1CNCCc1ccc(F)cc1 | - | . | - | ? | -
COc1ccc(Cn2c(=O)oc3ccc(C)cc32)cc1OC | 18µM | - | ? | 15µM | -
C/C(CC(c1ccccc1)c1c(O)c2ccccc2oc1=O)=N\NC(N)=S (centres undefined) | ? | - | ? | ? | ?
O=c1c2ccccc2nc(/C=C/c2ccc([N+](=O)[O-])o2)n1-c1ccc(O)cc1 | 2.3µM | - | - | 2.3µM | -
C[C@]12CC3CC(N)(C1)C[C@@](C)(C3)C2 | ? | - | - | ? | -
O=C1CC[C@]2(O)C3Cc4ccc(O)c5c4C2(CCN3CC2CC2)C1O5 (some centres undefined) | - | - | - | - | -
O=[N+]([O-])c1cc(-c2ccc([As](=O)(O)O)cc2)ccc1[As](=O)(O)O | . | 35µM | - | . | -
Cc1cc(N2CCOCC2)nc2ccc(NC(=O)CCC(=O)N3CCC4(CC3)OCCO4)cc12 | - | - | - | - | -
O=C(Nc1ccc(Cl)cc1)Nc1ccc(Cl)c(Cl)c1 | 2.91µM | - | ? | 4.61µM | -[10 µM]
COC(=O)C1=C(c2ccc(F)cc2OCc2ccccc2)C[C@@H]2CC[C@H]1N2C(=O)NCc1cccc(F)c1 | ? | - | . | ? | .
CNC(=O)Oc1ccc2c(c1)C(=O)c1ccccc1CO2 | ? | - | - | - | -
N#CCc1ccccc1 | . | - | - | . | -
COc1ccc(S(=O)(=O)Cc2ccc(C(=O)N3CCC4(CC3)OCCO4)o2)cc1 | - | - | - | - | -
SMILES | TDP1 cell noCPT | TDP1 block | Gal4-VP16 FLuc | TDP1 cell CPT | RORg inh
CC(=O)Nc1ccc(S(=O)(=O)N2Cc3cnnn3-c3ccccc3C2C#N)cc1 (centres undefined) | - | . | . | - | .
COC(=O)C1=C(N)OC(C)=C(C(C)=O)C12C(=O)N(C)c1ccccc12 (centres undefined) | 21µM | - | - | ? | -
CC1CCCC(C)N1c1nnc(NC(=O)Cn2c(=O)oc3ccccc32)s1 (centres undefined) | 13µM | - | 14.1µM | - | ?
c1ccc2c(N3CCNCC3)cccc2c1 | ? | - | . | 18µM | .
NCCc1ccc(OCc2ccccc2)c(OCc2ccccc2)c1 | 12µM | - | . | 16µM | .
c1ccc2c(CNC3CCCCCC3)c[nH]c2c1 | 7.31µM | - | - | 3.26µM | ?
c1cncc(CNc2cc(-c3ccc4c(c3)OCO4)ncn2)c1 | ? | - | - | - | -
CCn1c(O)c(/C=N/NC(=O)c2ccncc2)c(=O)[nH]c1=S | - | - | - | - | -
Cc1cc(C(=O)CS(=O)(=O)c2ccccc2)cc(C)c1OC(=O)N(C)C | 18µM | - | - | ? | ?
CN(C)C(=O)Oc1ccc(OCc2nc3ccccc3[nH]2)cc1 | 10.3µM | - | 11.2µM | 9.2µM | ?
CC1(C)CC(=O)C2=C(C1)NC(=O)C21C(C(=O)OC(C)(C)C)=C(N)Oc2ccc(Br)cc21 (centres undefined) | ? | - | - | ? | -
C=C(C)CN1CC[C@@]23c4c5ccc(O)c4O[C@H]2c2[nH]c4ccccc4c2C[C@]3(O)[C@@H]1C5 | 27µM | - | 28µM | - | -
C[C@]1(O)CCC2C3CC[C@H]4C[C@@H](OC(=O)[C@@H](N)CCCCN)CC[C@]4(C)C3CC[C@@]21C (some centres undefined) | 26µM | . | . | ? | .
Cc1oc(-c2ccc(Cl)cc2)nc1CN1CCC(C(=O)NCCCN2CCN(c3cccc(Cl)c3)CC2)CC1 | 2.59µM | - | . | 5.17µM | .
CC(C)CC(NP(=O)(O)O[C@@H]1O[C@@H](C)[C@H](O)[C@@H](O)[C@H]1O)C(=O)NC(Cc1c[nH]c2ccccc12)C(=O)O (some centres undefined) | . | - | . | . | .
COc1cc2c(cc1-c1cc3cc4ccoc4cc3oc1=O)OCO2 | - | - | - | - | -
COCc1ccc(CN2CCCC(C(=O)c3sccc3C)C2)o1 (centres undefined) | ? | - | - | ? | -
Nc1nc(F)nc2c1ncn2[C@@H]1O[C@H](CO)[C@@H](O)[C@H]1O | 0.164µM | . | - | 0.058µM | -
CC(NC(=O)Oc1ccccc1)C(c1cccs1)N1CCOCC1 (centres undefined) | - | - | - | - | -
CCCNC(=O)N1[C@H]2CC[C@@H]1C(C(=O)OC)=C(c1ccc(-c3ccccc3)c(F)c1)C2 | 7.3µM | - | . | 9.2µM | .
COc1ccc(CCn2c(O)c(C=NCCN3CCCCC3)c(=O)[nH]c2=O)cc1OC | - | - | - | - | -
Cc1c(NC(=O)Nc2cccc(C(F)(F)F)c2)sc2nc3n(c(=O)c12)CCC(C)CC3 (centres undefined) | 18µM | - | . | 13µM | .
O=[N+]([O-])c1ccc(CNCCc2ccccc2)cc1 | ? | . | - | - | -[1.91 µM]
Cc1ccc2cccc(OC(=O)N(C)c3ccccc3)c2n1 | - | - | - | - | -
O=C(C(=O)N1CCC2(CC1)OCCO2)c1c[nH]c2ccccc12 | - | - | - | ? | -
COc1ccc(OCC(=O)N2CCN(C3CCC(c4ccccc4)CC3)CC2)cc1 (centres undefined) | 18µM | - | - | ? | -
CCN1CCN(Cc2ccccc2C)CC1 | - | - | - | - | -
